The record followed here is PubChem BioAssay (NCI).

Among the test systems are HCT-15 colon; HT29 colon; SNB-75 CNS; SNB-19 CNS; U251 CNS; PC-3 prostate; SK-MEL-5 melanoma; UACC-62 melanoma; LOX IMVI melanoma; SK-MEL-28 melanoma; SK-MEL-2 melanoma; EKVX NSCLC; UO-31 renal; TK-10 renal; ACHN renal; CAKI-1 renal; A498 renal; CCRF-CEM leukemia; SN12C renal; MOLT-4 leukemia.
Common to all, as to experiment: NCI-60 one-dose screen, 48 h (100 = growth as untreated, 0 = no growth, -100 = all killed)
Conditions in all cases: 10 µM unless noted

The structures appear in SMILES notation. Several values for one entry are separate records, joined by “and”; a condition that tells them apart may be missing. Identical values can stand only once. This is part of a sample that, as a whole, favours compounds with a hit. Of some 83,000 tested, about 20% had one in any assay.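 A percent growth of 40 corresponds to 60% growth inhibition; 0 means no net growth; -100 means all cells died. Active threshold: below 10.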 Activity calls are given as the source filed them.

On to `CN(C)c1ccc(C(Cc2ccc3ccccc3n2)Cc2ccc3ccccc3n2)cc1`, for which the growth in the experiment on HCT-15 colon was 51.1% (inactive) and 78.8% (inactive); in the experiment on HT29 colon it was 0.736% (active) and 59.7% (inactive); in the experiment with SNB-75 CNS, 110% (inactive) and 88.5% (inactive); in the experiment on SNB-19 CNS, 61% (inactive) and 89.3% (inactive); in the experiment with U251 CNS, 43.5% (inactive) and 81.2% (inactive); in the experiment on PC-3 prostate it was 16% (inactive) and 61.5% (inactive). Further, the growth in the experiment on SK-MEL-5 melanoma is 19.8% (inactive) and 76.7% (inactive); in the experiment with UACC-62 melanoma, 44.5% (inactive) and 73% (inactive); in the experiment on LOX IMVI melanoma, 31.3% (inactive) and 81.8% (inactive); with SK-MEL-28 melanoma, 74.9% (inactive) and 92.8% (inactive); in the experiment with SK-MEL-2 melanoma, 70% (inactive) and 88.5% (inactive); in the experiment with EKVX NSCLC, 49.2% (inactive) and 72.9% (inactive). The growth in the experiment on UO-31 renal was 2.9% (active) and 56.3% (inactive); in the experiment on TK-10 renal it was 74.1% (inactive) and 121% (inactive); in the experiment on ACHN renal, 50.5% (inactive) and 89.6% (inactive); with CAKI-1 renal, 26.1% (inactive) and 74.9% (inactive); with A498 renal, 33.7% (inactive) and 59.3% (inactive); in the experiment with CCRF-CEM leukemia it was 41.7% (inactive) and 67.4% (inactive).
With `O=C(/C=C\c1ccnc2ccccc12)c1ccc([N+](=O)[O-])cc1`, the growth in the experiment with HCT-15 colon was 87.9% (inactive) and 69.7% (inactive); in the experiment on HT29 colon, 70.3% (inactive) and 3.25% (active); with SNB-75 CNS, 110% (inactive) and 86.5% (inactive); in the experiment on SNB-19 CNS, 90% (inactive) and 86.4% (inactive); in the experiment on U251 CNS, 95.3% (inactive) and 79.6% (inactive); in the experiment on PC-3 prostate it was 93.8% (inactive) and 74.7% (inactive). Further, the growth was 67.4% (inactive) and 53.8% (inactive) in the experiment with SK-MEL-5 melanoma; 82.6% (inactive) and 70.7% (inactive) in the experiment with UACC-62 melanoma; 52.1% (inactive) and 9.87% (active) in the experiment with LOX IMVI melanoma; 104% (inactive) and 92.1% (inactive) in the experiment with SK-MEL-28 melanoma; 83.4% (inactive) and 93.8% (inactive) with SK-MEL-2 melanoma; 75.3% (inactive) with EKVX NSCLC. The growth in the experiment with SN12C renal was 96.9% (inactive) and 86.2% (inactive); in the experiment on UO-31 renal, 61.6% (inactive) and 49.7% (inactive); with ACHN renal, 75.2% (inactive) and 70.6% (inactive); with CAKI-1 renal, 89.8% (inactive) and 70.3% (inactive); with A498 renal, 109% (inactive) and 55.2% (inactive); in the experiment on CCRF-CEM leukemia, 67.9% (inactive) and 28.6% (inactive). In addition, the growth in the experiment on MOLT-4 leukemia was 63.1% (inactive) and 49.3% (inactive).
For `COc1ccccc1/C=N\N=C(N/N=C/c1ccccc1OC)N/N=C/c1ccccc1OC`, the growth in the experiment on HCT-15 colon is 55.9% (inactive) and 32.1% (inactive); in the experiment on HT29 colon, 23.7% (inactive) and 12.9% (inactive); with SNB-75 CNS it was 86.7% (inactive) and 71.1% (inactive); with SNB-19 CNS it was 59% (inactive) and 23.7% (inactive); in the experiment on U251 CNS, 39.3% (inactive) and 15.3% (inactive); with PC-3 prostate, 41.2% (inactive) and 19.7% (inactive). For the same compound, the growth was 69.8% (inactive) and -91.3% (active) with SK-MEL-5 melanoma; 55.5% (inactive) and 19.7% (inactive) with UACC-62 melanoma; 28.6% (inactive) in the experiment with LOX IMVI melanoma; 78.8% (inactive) and 64.5% (inactive) in the experiment on SK-MEL-28 melanoma; 47.5% (inactive) and 31.8% (inactive) with SK-MEL-2 melanoma; 74.4% (inactive) and 48.3% (inactive) with EKVX NSCLC. The growth in the experiment with UO-31 renal was 50.4% (inactive) and -10.3% (active); with TK-10 renal, 110% (inactive) and 57.7% (inactive); with ACHN renal, 63.8% (inactive) and 40.6% (inactive); with CAKI-1 renal, 43.6% (inactive) and 33.7% (inactive); in the experiment with A498 renal, 100% (inactive) and 72.2% (inactive); with CCRF-CEM leukemia, 39.9% (inactive) and 23.4% (inactive). The growth with MOLT-4 leukemia is 31.1% (inactive) and 8.9% (active).
For the compound `O=C(O)CN(CCN(CC(=O)O)CC(=O)O)CCN(CC(=O)O)CC(=O)O`, the growth in the experiment on HCT-15 colon is 9.67% (active) and 99.9% (inactive) and 107% (inactive); with HT29 colon it was 2.39% (active) and 108% (inactive) and 94.8% (inactive); in the experiment with SNB-75 CNS, 9.81% (active) and 87.3% (inactive) and 85.8% (inactive); in the experiment on SNB-19 CNS it was 27.6% (inactive) and 101% (inactive) and 98.6% (inactive); in the experiment with U251 CNS it was 4.18% (active) and 106% (inactive) and 94.1% (inactive); in the experiment with PC-3 prostate, 9.35% (active) and 92.8% (inactive) and 93.5% (inactive). Besides, the growth in the experiment with SK-MEL-5 melanoma is 3.74% (active) and 103% (inactive) and 106% (inactive); with UACC-62 melanoma, 8.73% (active) and 95.6% (inactive) and 101% (inactive); in the experiment with LOX IMVI melanoma it was -31.4% (active) and 101% (inactive) and 106% (inactive); in the experiment on SK-MEL-28 melanoma, 24% (inactive) and 105% (inactive) and 99.4% (inactive); with SK-MEL-2 melanoma it was -31.4% (active) and 101% (inactive) and 93.2% (inactive); in the experiment on EKVX NSCLC, -24.9% (active) and 105% (inactive) and 111% (inactive). For the same compound, the growth in the experiment with UO-31 renal is -3.87% (active) and 77.1% (inactive) and 99.1% (inactive); with TK-10 renal, -24.1% (active) and 110% (inactive) and 94% (inactive); in the experiment with ACHN renal, 97.5% (inactive) and 104% (inactive); in the experiment with CAKI-1 renal, -7.19% (active) and 87% (inactive); in the experiment with A498 renal, 12.7% (inactive); with CCRF-CEM leukemia it was 5.22% (active) and 97.7% (inactive) and 102% (inactive). The growth in the experiment with MOLT-4 leukemia was -17.3% (active) and 113% (inactive) and 96% (inactive).
For the compound `C#CCN(C)Cc1ccccc1`, the growth in the experiment with HCT-15 colon was 104% (inactive) and 103% (inactive); in the experiment on HT29 colon it was 108% (inactive) and 113% (inactive); with SNB-75 CNS, 106% (inactive) and 115% (inactive); in the experiment on SNB-19 CNS, 102% (inactive); with U251 CNS, 105% (inactive) and 101% (inactive); with PC-3 prostate, 100% (inactive) and 105% (inactive). Further, the growth in the experiment with SK-MEL-5 melanoma was 102% (inactive) and 106% (inactive); in the experiment on UACC-62 melanoma, 92.3% (inactive); in the experiment with LOX IMVI melanoma, 96.9% (inactive) and 102% (inactive); with SK-MEL-28 melanoma, 111% (inactive) and 114% (inactive); in the experiment on SK-MEL-2 melanoma, 97.5% (inactive) and 104% (inactive); in the experiment on EKVX NSCLC, 104% (inactive) and 95.2% (inactive). For the same compound, the growth in the experiment with UO-31 renal was 87.2% (inactive) and 93.2% (inactive); in the experiment on TK-10 renal, 101% (inactive) and 231% (inactive); with ACHN renal, 97.5% (inactive) and 105% (inactive); with CAKI-1 renal, 99% (inactive) and 69.1% (inactive); in the experiment with A498 renal, 126% (inactive) and 96.3% (inactive); in the experiment with CCRF-CEM leukemia it was 95.2% (inactive) and 131% (inactive). The growth with MOLT-4 leukemia was 106% (inactive) and 101% (inactive).
In the case of `O=C(O)C1(C(=O)O)CCC1.[NH2-].[NH2-].[Pt+2]`, the growth was 102% (inactive) and 103% (inactive) with HCT-15 colon; 106% (inactive) and 89.3% (inactive) in the experiment on HT29 colon; 84.7% (inactive) and 88.6% (inactive) in the experiment on SNB-75 CNS; 94.6% (inactive) and 99.2% (inactive) in the experiment on SNB-19 CNS; 102% (inactive) and 94.1% (inactive) with U251 CNS; 93.6% (inactive) and 78.5% (inactive) with PC-3 prostate. The growth was 101% (inactive) and 94.1% (inactive) in the experiment on SK-MEL-5 melanoma; 96.1% (inactive) and 95.3% (inactive) in the experiment on UACC-62 melanoma; 95.9% (inactive) and 87.9% (inactive) with LOX IMVI melanoma; 112% (inactive) with SK-MEL-28 melanoma; 97.8% (inactive) and 104% (inactive) in the experiment on SK-MEL-2 melanoma; 97.1% (inactive) and 106% (inactive) in the experiment with EKVX NSCLC. Moreover, the growth in the experiment on SN12C renal is 102% (inactive) and 103% (inactive); in the experiment on UO-31 renal, 75.6% (inactive) and 103% (inactive); in the experiment with TK-10 renal, 111% (inactive) and 104% (inactive); in the experiment on ACHN renal, 96.4% (inactive) and 103% (inactive); with CAKI-1 renal it was 88% (inactive) and 81.1% (inactive); in the experiment on CCRF-CEM leukemia, 90.8% (inactive). In addition, the growth in the experiment with MOLT-4 leukemia is 113% (inactive) and 67% (inactive).
For `O=C(O)CCCCc1ccc([N+](=O)[O-])cc1`, the growth with HCT-15 colon is 101% (inactive); in the experiment with HT29 colon it was 105% (inactive) and 98.1% (inactive); in the experiment on SNB-75 CNS, 98.7% (inactive) and 89.7% (inactive); in the experiment on SNB-19 CNS, 101% (inactive) and 105% (inactive); in the experiment on U251 CNS, 97.4% (inactive) and 108% (inactive); in the experiment with PC-3 prostate it was 88.5% (inactive) and 86.5% (inactive). Moreover, the growth is 107% (inactive) and 105% (inactive) in the experiment on SK-MEL-5 melanoma; 104% (inactive) and 90.4% (inactive) in the experiment with UACC-62 melanoma; 92.7% (inactive) and 107% (inactive) in the experiment with LOX IMVI melanoma; 113% (inactive) and 107% (inactive) in the experiment with SK-MEL-28 melanoma; 98.9% (inactive) and 113% (inactive) in the experiment with SK-MEL-2 melanoma; 107% (inactive) and 126% (inactive) in the experiment on EKVX NSCLC. Moreover, the growth in the experiment with SN12C renal is 98.9% (inactive) and 96.5% (inactive); in the experiment on UO-31 renal, 82.4% (inactive) and 73.3% (inactive); with TK-10 renal, 106% (inactive) and 99.4% (inactive); in the experiment with ACHN renal, 103% (inactive) and 98.5% (inactive); in the experiment on CAKI-1 renal it was 107% (inactive) and 102% (inactive); with CCRF-CEM leukemia, 97.1% (inactive) and 91.2% (inactive). Further, the growth with MOLT-4 leukemia was 99.4% (inactive) and 88.5% (inactive).
Consider `NC(=S)N/N=C(\c1ccc(Br)cc1)C1CC1`, for which the growth in the experiment with HCT-15 colon was 81.8% (inactive) and 82.9% (inactive); in the experiment on HT29 colon, 68.4% (inactive); in the experiment on SNB-75 CNS, 87.1% (inactive) and 76.7% (inactive); in the experiment on SNB-19 CNS, 108% (inactive); in the experiment on U251 CNS, 93.2% (inactive); in the experiment with PC-3 prostate, 84.1% (inactive) and 61.5% (inactive). The growth is 100% (inactive) and 95.9% (inactive) with SK-MEL-5 melanoma; 98.4% (inactive) with UACC-62 melanoma; 86.2% (inactive) in the experiment on LOX IMVI melanoma; 102% (inactive) and 103% (inactive) in the experiment with SK-MEL-28 melanoma; 92.8% (inactive) with SK-MEL-2 melanoma; 58% (inactive) and 68.4% (inactive) in the experiment on EKVX NSCLC. Moreover, the growth in the experiment on SN12C renal was 89.5% (inactive); in the experiment with UO-31 renal, 61.4% (inactive) and 56.8% (inactive); in the experiment on ACHN renal it was 95.7% (inactive) and 93% (inactive); in the experiment on CAKI-1 renal it was 83.7% (inactive) and 81.4% (inactive); in the experiment on A498 renal, 99.5% (inactive); in the experiment with CCRF-CEM leukemia, 52.5% (inactive) and 55.6% (inactive).
